This is a sample that favours compounds with a hit; in the whole collection about 12% have one here.
WT yeast gro inh – growth inhibition of WT yeast, mitochondrial fusion screen. mitochondrial fusion phenotypic screen, WT strain. inhibition, % at 10 µM. 2.1% of 190,000 active. AID 1362; in the data active = inhibition above about 58%; tested in S. cerevisiae
CHOP inh – CHOP inhibition in unfolded protein response. 3.8% of 220,000 active. AID 2732. inhibition, % at 10 µM. CHO-K1 CHOP-promoter luciferase, tunicamycin-induced, 15-18 h;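 active = compounds that reduced the stress-induced luciferase reporter signal by more than about 70% of percent inhibition, limit read from the data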;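 also: 0% = tunicamycin plus vehicle and 100% = wells without tunicamycin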
Arbovirus inh – blocks arbovirus infection; arbovirus infection cell-based antiviral screen; inhibition, % at 10 µM; 0.37% of 200,000 active; in the data active = inhibition above about 30%
Lmaj promast – inhibitors of Leishmania major promastigote growth. 9% of 200,000 active. inhibition, % at 10 µM. AID 1063. Leishmania major promastigotes, resazurin fluorescence viability; in the data active = inhibition above about 50%;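 also: promastigotes grown with compound for 44 hours at 28 °C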
Active calls of the source: *; nt = no result shown.

SMILES	WT yeast gro inh	CHOP inh	Arbovirus inh	Lmaj promast
O=C(CSc1nnc(CNc2ccccc2)o1)N1CCc2ccccc21	-5	51	-6	-4
COc1ccc(C(=O)c2sc3nc(-c4ccccc4)ccc3c2N)cc1	-5	78*	3	32
Nc1nc2ccc(S(=O)(=O)N3CCCCC3)cc2s1	70*	48	-15	14
Cc1ccc(-n2c(C)nn(CCOc3ccccc3)c2=O)cc1	0	1	0	-9
COc1ccc(Nc2nnc(SCC3CCCCO3)s2)cc1 (stereo not given)	5	2	-3	9
Cc1c(Cl)cccc1NC(=S)Nc1ccc2[nH]c(=O)[nH]c2c1	nt	20	nt	nt
COc1ccc(/C=C/C(=O)NCC(c2ccc(F)cc2)N2CCOCC2)cc1OC (stereo not given)	nt	-1	nt	nt
O=C(c1ccc(=O)[nH]n1)N1CCN(S(=O)(=O)c2ccc3ccccc3c2)CC1	-14	10	4	-9
COC(=O)c1ccc(CSc2nc3ccccc3c(=O)n2Cc2ccco2)o1	2	64	16	97*
O=CN1CCN(C(=O)COc2ccc(Cl)cc2Br)CC1	3	22	-8	-6
Cc1ccc2nc(N(CCCN(C)C)C(=O)c3ccc4c(c3)CCCC4)sc2c1	80	55	-35	99*
Cc1ccc(NC(=O)c2ccccc2)s1	30	-21	-9	69*
O=S(=O)(c1ccc2c(c1)OCCO2)N1CCN(Cc2ccc3c(c2)OCO3)CC1	20	38	-4	73*
CCOc1cc(S(=O)(=O)N2CCN(CC)CC2)ccc1Cl	3	8	2	90*
COc1ccc(NS(=O)(=O)c2ccc(N3CCCC3=O)cc2)cn1	-15	3	-2	-2
O=C(c1ccc([N+](=O)[O-])c(CS(=O)(=O)c2ccc(Cl)cc2)c1)N1CCCC1	0	-3	15	-5
O=C(CC(SCCO)c1ccc2c(c1)OCO2)c1cccs1 (stereo not given)	8	3	-29	73*
CCN(CC)c1ccc(NC(=O)c2ccccc2Br)cc1S(=O)(=O)Nc1ccccc1OC	-6	18	1	97*
NC[C@@H]1O[C@H](O[C@H]2[C@@H](O)[C@H](O[C@@H]3[C@@H](O)[C@H](N)C[C@H](N)[C@H]3O[C@H]3O[C@H](CO)[C@@H](O)[C@H](O)[C@H]3N)O[C@@H]2CO)[C@H](N)[C@@H](O)[C@@H]1O	0	4	2	nt
Cn1c(NCCCN2CCOCC2)nc2c1c(=O)n(Cc1ccc(Cl)cc1Cl)c(=O)n2C	-53	29	-20	90*
COc1ccc(-c2cc(-c3ccccc3O)[nH]n2)cc1	37	-34	0	99*
CCOC(=O)c1nnc(-c2ccccc2)nc1Sc1ccccc1Cl	8	53	-36	20
COc1cc(C(=O)OCC(=O)c2c[nH]c3ccccc23)ccc1OCC(=O)N1CCOCC1	6	-23	6	3
CCC(C)C(NC(=O)C(C)NC(=O)CNC(=O)CNC(=O)OCc1ccccc1)C(=O)OC (stereo not given)	5	-5	15	-6
O=C(O)c1cc2cc(Cc3cccnc3)ccc2o1	nt	9	nt	nt
SMILES	WT yeast gro inh	CHOP inh	Arbovirus inh	Lmaj promast
Cc1ccc(NS(=O)(=O)c2cc([N+](=O)[O-])ccc2NNC(=S)Nc2cc(C)ccc2C)c(C)c1	27	89*	-31	37
CC(NC(=O)Cc1ccccc1)c1nc2ccccc2[nH]1 (stereo not given)	13	-2	3	-5
CCn1cc(CNC(=O)c2cc(-c3cc(OC)ccc3OC)nc3ccccc23)c(C)n1	-6	-7	6	56*
O=C(N/N=C/C1C(c2ccccc2)C1(Cl)Cl)c1cccc(Br)c1 (stereo not given)	18	29	-13	-1
O=C(Nc1ccccc1C(=O)O)c1cccc(NC(=O)c2ccc(Br)o2)c1	-6	26	32*	-14
O=C1CCCC(=O)N1c1ccc(N2CCN(c3ccccc3)CC2)c([N+](=O)[O-])c1	-18	11	4	-8
O=[N+]([O-])c1cc(Cl)ccc1N1CCN(c2ccccc2O)CC1	75*	3	17	-1
O=C(Nc1ccc(O)c2c(=O)cc(-c3ccccc3Cl)oc12)c1ccc(Cl)c(Cl)c1	nt	94*	nt	nt
CCOc1cc(NC(=S)Nc2ccc(Cl)cc2)c(OCC)cc1NC(C)=O	35	-18	5	-2
CS/C(=N\N(C)C(N)=O)c1ccccc1	21	2	21	69*
CC(C)CN(CC(C)C)C(=S)Nc1ccc(Cl)cc1	15	-3	5	24
CCc1cccc(OCCCCN(CC)CC)c1	nt	17	-12	98*
O=C(C1CC(=O)N(C2CCCC2)C1)N1CCN(c2ccccc2F)CC1 (stereo not given)	-16	26	-1	-3
CCOC(=O)c1ccc2c(c1)N(CC#N)C(=O)C(C)(C)O2	11	16	3	1
COc1cccc(OCC(=O)NNC(=O)c2ccc(-c3ccccc3)cc2)c1	-10	80*	-11	2
C/C(=N\NC(=O)c1ccc(CSc2nc(C)cc(C)n2)cc1)c1ccco1	11	-3	-11	4

Screening results: PubChem BioAssay, several laboratories
